Assay [1] is described as follows: binders of probe aFSTL3 on microarray, primary screen, stem cell growth factor project, biochemical, small-molecule microarray, fluorescence 635/667 (AID 1064).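 Further: measures binding of the biotinylated anti-FSTL3 antibody to printed compounds.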 The settings on record: higher = more signal.
Assay [2] is described as follows: binders from COS7 lysate, DM2A8 probe, primary screen, torsin A project, cell lysate, small-molecule microarray, fluorescence 635/667 (AID 1065). The settings on record: higher = more signal, COS7 lysate expressing mutant human TOR1A.
Assay [3] can be described thus: binders of probe aFGF2 on microarray, primary screen, stem cell growth factor project, biochemical, small-molecule microarray, fluorescence 635/667 (AID 1067).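 Further: measures binding of biotinylated aFGF2 protein to printed compounds on slides; z-score merges feature fluorescence and signal-to-noise across triplicate slides.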 The settings on record: higher = more signal.
The nature of assay [4]: binders of probe aFGF10 on microarray, primary screen, stem cell growth factor project, biochemical, small-molecule microarray, fluorescence 635/667 (AID 1071).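 Further: score merges 667 nm spot intensity and signal to noise from triplicate slides.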 The settings on record: higher = more signal.
Assay [5] addresses Neurogenic locus notch homolog protein 2 (Homo sapiens) (UniProt Q04721). The assay is described as follows: Notch2 binders on small-molecule microarrays, primary screen, biochemical, small-molecule microarray, 635 nm fluorescence, stem cell growth factors (AID 1073). The settings on record: Notch2 binding, higher = more signal.
For assay [6], the target named is Pro-neuregulin-1, membrane-bound isoform (Homo sapiens) (UniProt Q02297). The assay is described as follows: NRG1 binders on small-molecule microarrays, primary screen, psychiatric disease protein project, biochemical, small-molecule microarray, fluorescence 635/667 (AID 1075).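 Further: score combines 667 nm spot fluorescence with signal to noise.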 The settings on record: NRG1 binding, 635 nm fluorescence, higher = more signal.
The subject of assay [7] is Neuregulin-1 EGF-like domain. In words: binders of neuregulin-1 EGF-like domain, primary screen, biochemical, small-molecule microarray, 635 nm fluorescence (AID 1081).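 Further: binding of the protein to compounds printed on small-molecule microarray slides.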 The settings on record: small-molecule microarray binding, higher = more signal.
Assay [8] in a line: FRG1 promoter luciferase signal modulators, primary screen, FRG1 inhibition for FSHD, cell-based, C2C12 myotubes, firefly/Renilla luciferase, luminescence (AID 1084). The settings on record: higher = more signal, called active from +8 up or from −8 down.
The nature of assay [9]: binders of probe aFST on microarray, primary screen, stem cell growth factor project, biochemical, small-molecule microarray, fluorescence 635/667 (AID 1086).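 Further: score merges 667 nm fluorescence with signal-to-noise of each printed compound spot.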 The settings on record: higher = more signal.
Assay [10] can be described thus: binders of probe aHhip on microarray, primary screen, stem cell growth factor project, biochemical, small-molecule microarray, fluorescence 635/667 (AID 1087).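 Further: score merges spot fluorescence at 667nm with spot signal to noise ratio.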 The settings on record: higher = more signal.

SMILES strings stand for the structures. Calls of active or inactive are those of the source.

Pro-neuregulin-1, membrane-bound isoform (Homo sapiens), sequence (Q02297 whole entry, looked up, the tested form may be a part, canonical isoform): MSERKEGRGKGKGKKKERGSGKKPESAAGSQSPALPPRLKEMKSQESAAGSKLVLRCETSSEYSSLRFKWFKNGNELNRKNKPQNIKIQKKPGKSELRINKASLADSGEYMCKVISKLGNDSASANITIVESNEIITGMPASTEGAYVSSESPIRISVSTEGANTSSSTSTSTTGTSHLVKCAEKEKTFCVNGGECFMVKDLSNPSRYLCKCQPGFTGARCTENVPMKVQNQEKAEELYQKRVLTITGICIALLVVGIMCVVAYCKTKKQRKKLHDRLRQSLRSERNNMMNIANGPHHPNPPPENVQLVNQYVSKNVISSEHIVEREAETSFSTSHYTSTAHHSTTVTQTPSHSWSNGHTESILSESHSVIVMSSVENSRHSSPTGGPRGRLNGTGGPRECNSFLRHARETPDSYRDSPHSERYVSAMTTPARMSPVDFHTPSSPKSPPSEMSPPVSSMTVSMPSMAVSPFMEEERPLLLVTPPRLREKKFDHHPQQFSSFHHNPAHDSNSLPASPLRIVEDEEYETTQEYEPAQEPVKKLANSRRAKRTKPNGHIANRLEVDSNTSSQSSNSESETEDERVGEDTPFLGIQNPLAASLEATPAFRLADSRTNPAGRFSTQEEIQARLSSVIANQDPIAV
Neurogenic locus notch homolog protein 2 (Homo sapiens), sequence (Q04721 whole entry, looked up, canonical isoform): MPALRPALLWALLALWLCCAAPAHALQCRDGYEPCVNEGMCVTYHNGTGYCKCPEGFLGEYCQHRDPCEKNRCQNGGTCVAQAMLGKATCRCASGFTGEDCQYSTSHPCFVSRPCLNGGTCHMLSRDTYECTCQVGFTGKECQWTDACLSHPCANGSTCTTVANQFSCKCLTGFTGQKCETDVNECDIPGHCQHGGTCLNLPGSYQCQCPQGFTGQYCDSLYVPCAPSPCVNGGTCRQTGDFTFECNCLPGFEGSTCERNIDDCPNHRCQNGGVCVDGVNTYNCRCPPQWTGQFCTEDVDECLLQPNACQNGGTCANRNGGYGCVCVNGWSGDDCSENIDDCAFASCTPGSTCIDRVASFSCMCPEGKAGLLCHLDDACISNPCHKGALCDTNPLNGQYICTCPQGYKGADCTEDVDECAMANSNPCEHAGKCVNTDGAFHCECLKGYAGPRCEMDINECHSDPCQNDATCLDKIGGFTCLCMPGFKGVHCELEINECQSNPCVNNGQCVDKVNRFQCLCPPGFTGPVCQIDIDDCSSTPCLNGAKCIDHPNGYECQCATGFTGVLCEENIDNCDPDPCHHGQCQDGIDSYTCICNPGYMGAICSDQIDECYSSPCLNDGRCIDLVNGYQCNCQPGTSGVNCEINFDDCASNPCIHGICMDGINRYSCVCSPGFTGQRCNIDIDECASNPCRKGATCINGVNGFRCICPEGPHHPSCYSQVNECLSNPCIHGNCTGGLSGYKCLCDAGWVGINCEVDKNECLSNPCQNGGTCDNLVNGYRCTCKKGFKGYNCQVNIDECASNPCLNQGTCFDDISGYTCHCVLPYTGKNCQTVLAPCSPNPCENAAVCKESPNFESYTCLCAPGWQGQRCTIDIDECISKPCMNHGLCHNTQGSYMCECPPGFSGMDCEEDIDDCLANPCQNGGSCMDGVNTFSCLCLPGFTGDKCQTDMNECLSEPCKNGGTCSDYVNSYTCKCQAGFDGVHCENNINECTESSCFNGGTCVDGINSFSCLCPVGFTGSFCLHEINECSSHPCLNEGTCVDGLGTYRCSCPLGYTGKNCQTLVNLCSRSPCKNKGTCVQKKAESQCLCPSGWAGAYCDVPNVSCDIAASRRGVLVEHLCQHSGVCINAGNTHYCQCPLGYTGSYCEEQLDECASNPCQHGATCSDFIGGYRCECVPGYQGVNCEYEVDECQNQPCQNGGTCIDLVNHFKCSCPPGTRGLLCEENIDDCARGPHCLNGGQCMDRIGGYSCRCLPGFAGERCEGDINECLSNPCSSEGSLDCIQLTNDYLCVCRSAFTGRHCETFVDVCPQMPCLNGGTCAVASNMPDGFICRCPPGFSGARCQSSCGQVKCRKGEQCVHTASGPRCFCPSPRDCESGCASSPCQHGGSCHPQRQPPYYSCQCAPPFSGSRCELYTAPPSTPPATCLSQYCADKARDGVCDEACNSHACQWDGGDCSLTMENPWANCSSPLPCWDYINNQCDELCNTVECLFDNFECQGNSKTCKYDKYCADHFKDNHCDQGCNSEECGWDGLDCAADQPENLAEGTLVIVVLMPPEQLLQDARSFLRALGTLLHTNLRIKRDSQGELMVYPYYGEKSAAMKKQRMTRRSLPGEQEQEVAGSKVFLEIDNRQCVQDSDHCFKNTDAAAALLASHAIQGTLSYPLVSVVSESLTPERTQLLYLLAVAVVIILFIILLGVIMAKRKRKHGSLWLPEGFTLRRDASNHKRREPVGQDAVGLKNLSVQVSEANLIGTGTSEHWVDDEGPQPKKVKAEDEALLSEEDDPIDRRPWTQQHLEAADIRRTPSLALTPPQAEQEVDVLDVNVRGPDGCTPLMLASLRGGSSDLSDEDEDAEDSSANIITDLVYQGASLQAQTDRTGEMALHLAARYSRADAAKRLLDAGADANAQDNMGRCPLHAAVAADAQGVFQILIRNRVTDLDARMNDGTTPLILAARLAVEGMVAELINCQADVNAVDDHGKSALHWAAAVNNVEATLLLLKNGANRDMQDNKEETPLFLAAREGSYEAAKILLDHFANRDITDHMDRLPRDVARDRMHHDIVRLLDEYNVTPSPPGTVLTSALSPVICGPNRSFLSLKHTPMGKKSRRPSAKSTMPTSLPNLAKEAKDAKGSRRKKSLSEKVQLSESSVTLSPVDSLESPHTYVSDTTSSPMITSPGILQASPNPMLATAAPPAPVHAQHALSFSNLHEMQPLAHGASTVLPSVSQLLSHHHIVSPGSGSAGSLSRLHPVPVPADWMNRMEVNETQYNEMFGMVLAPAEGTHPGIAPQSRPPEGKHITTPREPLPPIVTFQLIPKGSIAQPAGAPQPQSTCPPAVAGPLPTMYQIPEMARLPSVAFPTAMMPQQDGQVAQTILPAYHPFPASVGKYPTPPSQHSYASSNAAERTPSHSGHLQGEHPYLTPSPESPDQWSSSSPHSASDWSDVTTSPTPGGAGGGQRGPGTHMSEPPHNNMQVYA

In the case of `CN(C)C(=O)[C@@]1(Cc2ccccc2CN=[N+]=[N-])COC(c2ccc(OCCCO)cc2)=N1`, the composite z-score was 0.695 in assay [1]; -0.445 in assay [2]; -0.085 in [3]; -0.0663 in assay [4]; 0.0696 in assay [5]; 1.63 in [6]. The composite z-score in assay [7] is 1.1; in [9], 0.681; in assay [10], -0.134. Also, the z-score in [8] is -2.47 (inactive).

On to `C=CCC(OC(C)=O)[C@@H]1[C@@H](N(Cc2cc3ccccc3o2)C(=O)Cc2ccc(OC)cc2)c2cc(OCCCO)ccc2N1C(=O)c1ccc2ccccc2n1` (stereo not given in full), for which the composite z-score in assay [1] is -0.0558; in assay [2], -0.24; in assay [3], 0.0372; in assay [4], 0.176; in assay [5], 0.0554; in assay [6], -0.251. In addition, the composite z-score in [7] was -0.0159; in [9], 0.271; in assay [10] it was 0.12. Further, the z-score in [8] was 0.544 (inactive).

On to `C=CCOC(=O)[C@H]1[C@@H]2C(=O)O[C@@H](c3ccccc3)[C@@H](c3ccccc3)N2[C@@H](c2ccc(OCCOC(=O)[C@@H]3C[C@@H]4C(=O)N[C@@H](CCCC[N+](C)(C)C)C(=O)N4[C@@H]3c3ccc(O)cc3)cc2)[C@]12C(=O)Nc1ccc(I)cc12`, for which the composite z-score in [1] was -0.291; in [2] it was 0.857; in [3], 0.0559; in [4], 0.719; in assay [5], 1.24; in assay [6] it was 1.44. Moreover, the composite z-score in assay [7] is 1.11; in assay [9], 0.365; in assay [10], -0.0088. Further, the z-score in assay [8] is 0.687 (inactive).

In the case of `CN1C(=O)C2C(C1=O)C1C=C(c3ccc(CO)cc3)C2C(C2CC2)N1C` (stereo not given), the composite z-score in [1] was -0.23; in [2], 0.388; in assay [3], -0.0932; in assay [4] it was 0.0656; in assay [5], -0.337; in assay [6], 1.16. Besides, the values for the composite z-score in assay [7], in assay [9] and in assay [10] were 0.811, -0.176 and 0.0749, respectively. In [8], the z-score was 0.0916 (inactive).

Consider `CCCC[C@H]1OB(O)C[C@H]2C1=C(COc1ccccc1)C[C@H]1C(=O)C=CC(=O)[C@H]12`, for which the composite z-score in assay [1] is -0.315; in [2], 0.351; in [3], -0.0503; in assay [4], 0.603; in assay [5], 0.489; in assay [6], 0.169. For the same molecule, the composite z-score turned out to be 0.19 in [7], 0.23 in [9] and 0.316 in [10]. In addition, the z-score in [8] is -1.1 (inactive).

For `COCCOC(=O)N1C(=O)[C@@]2(c3cc(C#CCCO)ccc31)[C@H](c1ccc(OCCO)cc1)N1[C@H](c3ccccc3)[C@H](c3ccccc3)OC(=O)[C@H]1[C@@H]2C(=O)N1CCCCCCC1`, the composite z-score amounted to 3.17 in assay [1]; 1.15 in [2]; 0.487 in assay [3]; 1.08 in [4]; 1.37 in assay [5]; 1.65 in assay [6]. For the same molecule, the results for the composite z-score in [7], in assay [9] and in assay [10] were 1.16, 2.65 and 3.2, respectively. For the same molecule, the z-score in assay [8] was 0.278 (inactive).

For `C[C@@H]1ON(c2ccc(I)cc2)[C@H](c2cccc(NC(=O)OCC3c4ccccc4-c4ccccc43)c2)[C@H]1C(=O)N1C(=O)OC[C@H]1Cc1ccccc1`, the composite z-score in assay [1] is -0.162; in assay [2], 0.382; in assay [3], -0.132; in [4], 0.15; in [5] it was 0.524; in [6], 0.608. Further, the composite z-score worked out at 0.0222 in assay [7], 0.0393 in assay [9] and 0.132 in [10]. The z-score in assay [8] was 0.108 (inactive).

In the case of `CN(C)C(=O)[C@]1(Cc2ccccc2)N=C(c2ccc(OCCCO)cc2)O[C@@H]1c1ccccc1CN=[N+]=[N-]`, the composite z-score is -0.106 in [1]; 1.31 in assay [2]; -0.0465 in [3]; 1.18 in assay [4]; 1.62 in [5]; 1.33 in [6]. Also, the composite z-score in assay [7] was 1.22; in assay [9] it was 0.879; in assay [10], -0.126. The z-score in assay [8] was -0.783 (inactive).

`C=CCOC(=O)[C@@H]1[C@H]2C(=O)O[C@H](c3ccccc3)[C@H](c3ccccc3)N2[C@H](c2ccc(OCCOC(=O)[C@H]3C[C@H]4C(=O)N5CCC[C@H]5C(=O)N4[C@H]3c3cccc(OCCO)c3)cc2)[C@@]12C(=O)Nc1ccc(I)cc12`: the composite z-score is -0.0333 in assay [1]; 0.546 in assay [2]; -0.0538 in [3]; 0.441 in assay [4]; 0.596 in assay [5]; 0.499 in [6]. In addition, the results for the composite z-score in assay [7], in [9] and in assay [10] were 1.2, 0.182 and -0.0767, respectively. Moreover, in assay [8], the z-score was 1.67 (inactive).

`C[N+](C)(C)CCCC[C@@H]1NC(=O)[C@H]2C[C@@H](C(=O)NCCCCCNC(=O)CS)[C@@H](c3cccc(OCCO)c3)N2C1=O`: the composite z-score in assay [1] was -0.121; in [2] it was 0.348; in [3] it was -0.102; in [4] it was 0.0107; in [5], -0.324; in assay [6], 1.5. Besides, the results for the composite z-score in assay [7], in [9] and in assay [10] were 0.785, 0.0685 and 0.0373, respectively. The z-score in assay [8] was -0.474 (inactive).

`CCC(CC)C(O)C1C=CC2C(=O)N(c3ccccc3)C(=O)C2N1Nc1ccccc1F` (stereo not given): the composite z-score in assay [1] was -0.226; in assay [2] it was 1.01; in assay [3], -0.0222; in [4], 0.715; in [5] it was 1.48; in assay [6], 1.29. Besides, the composite z-score turned out to be 1.38 in [7], 1 in [9] and 0.0373 in [10]. Also, the z-score in assay [8] was -0.556 (inactive).

In the case of `C=C(CCCC)/C(=C/C[C@H](OC(=O)c1ccncc1)c1ccccc1OCCO)c1cc(C(=O)OC)ccc1OC`, the composite z-score in [1] was -0.17; in assay [2], 0.963; in assay [3], -0.0591; in assay [4] it was 0.845; in assay [5], 0.101; in assay [6] it was -0.217. In addition, the composite z-score in assay [7] was 0.787; in [9], 0.416; in assay [10], -0.0237. For the same molecule, the z-score in assay [8] was 0.908 (inactive).

For `NC(=O)N1C(=O)C2C(C1=O)C1C=C(CCCO)C2C(c2ccc(CN3CCCC3)cc2)N1Cc1cc2c(cc1Br)OCO2` (stereo not given), the composite z-score was 0.117 in [1]; 0.19 in [2]; -0.0909 in assay [3]; -0.0906 in [4]; -0.362 in [5]; -0.311 in assay [6]. The composite z-score in [7] was 0.626; in [9], -0.369; in assay [10] it was -0.476. In assay [8], the z-score was -0.905 (inactive).

For `[N-]=[N+]=Nc1ccccc1C[C@]1(C(=O)N2CCOCC2)N=C(c2ccc(OCCCO)cc2)O[C@H]1c1ccccc1N=[N+]=[N-]`, the composite z-score in [1] was -0.214; in assay [2], 1.05; in assay [3], 0.119; in assay [4] it was 0.499; in assay [5] it was 1.5; in [6], 1.68. Further, the composite z-score in [7] is 1.36; in [9], 1.53; in assay [10], -0.0237. Also, the z-score in [8] is -2.32 (inactive).

Consider `O=C1N(Cc2ccccc2)c2ccccc2C[C@@]12COC(c1ccc(OCCCO)cc1)=N2`, for which the composite z-score in assay [1] is 0.689; in [2], 0.445; in assay [3], -0.0592; in [4], 0.979; in assay [5], 0.984; in assay [6], 1. Moreover, the composite z-score is 1.23 in assay [7], 0.361 in assay [9] and -0.0237 in assay [10]. Also, the z-score in [8] was -1.14 (inactive).

As for `CCOc1cc(C(O)C2C=CC3C(=O)N(c4ccccc4)C(=O)C3N2Nc2ccccc2F)ccc1O` (stereo not given), the composite z-score in assay [1] was 2.51; in assay [2], 0.112; in [3] it was 0.252; in [4] it was 0.334; in assay [5], 0.935; in assay [6], 2.06. The composite z-score in [7] is 1.37; in [9], 1.51; in assay [10], 0.02. Also, the z-score in [8] was 0.118 (inactive).

The values above are taken from PubChem BioAssay.
